In PubChem BioAssay (NCI) one finds growth data, which are given here for eight compounds.

Compounds without any hit were thinned out: in the full panel of roughly 83,000, 20% have a hit.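 A percent growth of 40 corresponds to 60% growth inhibition; 0 means no net growth; -100 means all cells died. Active threshold: below 10.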 Values without a mark were called inactive. Active and inactive are the calls of the source.

Test systems include NCI-H23 lung; NCI-H226 lung; NCI-H322M lung; HOP-62 NSCLC; NCI-H460 lung; HOP-92 NSCLC; NCI-H522 lung; A549/ATCC NSCLC; 786-0 renal; COLO 205 colon; DU-145 prostate; K-562 leukemia; MALME-3M melanoma; MDA-MB-231 breast; RXF 393 renal; SF-268 CNS; SF-295 CNS; SF-539 CNS; UACC-257 melanoma; M14 melanoma.
Holding throughout (assay): NCI-60 one-dose screen, 48 h (100 = growth as untreated, 0 = no growth, -100 = all killed)
Conditions in all cases: 10 µM unless noted

As for `C/C(=C\C(=O)c1ccc(Cl)cc1)c1ccc(Cl)cc1`, the growth in the assay on NCI-H23 lung is 83.9%; in the assay on NCI-H226 lung it was 90.9%; in the assay on NCI-H322M lung, 84.9%; with HOP-62 NSCLC, 88.1%; in the assay with NCI-H460 lung, 100%; in the assay on HOP-92 NSCLC, 72.8%. In addition, the growth in the assay on NCI-H522 lung is 87.8%; with A549/ATCC NSCLC, 95.2%; in the assay on 786-0 renal it was 108%; with COLO 205 colon it was 97.5%; in the assay with DU-145 prostate, 113%; in the assay with K-562 leukemia, 106%. Further, the growth with MALME-3M melanoma was 97.5%; in the assay with MDA-MB-231 breast, 89.8%; with RXF 393 renal it was 106%; with SF-268 CNS, 96.4%; in the assay on SF-295 CNS, 109%; with SF-539 CNS, 104%. For the same compound, the growth was 98.4% in the assay with UACC-257 melanoma and 104% with M14 melanoma.
With `NCCNc1nc2ccccc2c2c(=O)c3cc(F)ccc3sc12`, the growth was 84.9% in the assay with NCI-H23 lung; 96% in the assay on NCI-H226 lung; 72.6% with NCI-H322M lung; 76.5% with HOP-62 NSCLC; 12.2% in the assay with NCI-H460 lung; 59.1% in the assay on HOP-92 NSCLC. The growth in the assay with NCI-H522 lung is 79.4%; with A549/ATCC NSCLC, 66.1%; in the assay on 786-0 renal, 73.5%; with COLO 205 colon, -1% (active); in the assay on DU-145 prostate, 65.9%; in the assay with K-562 leukemia it was 1.61% (active). Besides, the growth in the assay with MALME-3M melanoma is 96.2%; in the assay with MDA-MB-231 breast, 33.7%; with RXF 393 renal, 77.8%; in the assay on SF-268 CNS, 66.9%; in the assay with SF-295 CNS, 102%; in the assay with SF-539 CNS, 82.7%. In addition, the growth with UACC-257 melanoma is 103%; in the assay on M14 melanoma, 77.4%.
As to `COc1ccc2nc(NCCCNCCO)c3sc4ccc(F)cc4c(=O)c3c2c1`, the growth with NCI-H23 lung is 62.7%; with NCI-H226 lung, 87.9%; with NCI-H322M lung, 67.8%; in the assay on HOP-62 NSCLC it was 74%; with NCI-H460 lung, -72.8% (active); with HOP-92 NSCLC it was 12.2%. Further, the growth in the assay on NCI-H522 lung was 45.6%; in the assay on A549/ATCC NSCLC, 49.2%; with 786-0 renal, 56.7%; with COLO 205 colon, -49.3% (active); in the assay on DU-145 prostate, -49.7% (active); in the assay on K-562 leukemia, -36.8% (active). For the same compound, the growth with MALME-3M melanoma is 91.8%; in the assay on MDA-MB-231 breast, -26.7% (active); in the assay with RXF 393 renal, 44.4%; in the assay with SF-268 CNS, 47.2%; in the assay with SF-295 CNS, 84.6%; in the assay on SF-539 CNS, -88.9% (active). The growth in the assay on UACC-257 melanoma was 95.4%; with M14 melanoma it was -57.1% (active).
Regarding `CCN1C(=O)N(CC)C2Nn3c(s/c(=C4\C(=O)N(CCC(C)C)c5ccccc54)c3=O)=NC21` (stereo not given), the growth in the assay on NCI-H23 lung was 87.8%; in the assay on NCI-H226 lung, 83.9%; in the assay on NCI-H322M lung, 92.4%; in the assay on HOP-62 NSCLC, 89.2%; in the assay on NCI-H460 lung, 106%; in the assay with HOP-92 NSCLC it was 73.2%. The growth with NCI-H522 lung was 50.4%; in the assay with A549/ATCC NSCLC it was 90%; with 786-0 renal it was 57.1%; in the assay on COLO 205 colon it was 73.2%; in the assay with DU-145 prostate it was 96.3%; in the assay on K-562 leukemia it was 26.1%. Moreover, the growth in the assay on MALME-3M melanoma is 79.8%; in the assay on MDA-MB-231 breast it was 78.3%; in the assay with RXF 393 renal, 84.5%; with SF-268 CNS, 82.5%; with SF-295 CNS it was 98.5%; in the assay with SF-539 CNS, 86.8%. For the same compound, the results for the growth with UACC-257 melanoma and in the assay on M14 melanoma were 66.3% and 56.6%, respectively.
Regarding `CN(C)CCNc1nc2ccccc2c2c(=O)c3cc(F)ccc3sc12`, the growth in the assay on NCI-H23 lung was 58.6%; in the assay on NCI-H226 lung, 83.3%; with NCI-H322M lung, 53%; in the assay on HOP-62 NSCLC it was 51.9%; with NCI-H460 lung, -5.59% (active); in the assay with HOP-92 NSCLC it was 10%. Further, the growth is 37.8% in the assay with NCI-H522 lung; 38.9% in the assay with A549/ATCC NSCLC; 54.1% with 786-0 renal; -39.6% (active) in the assay with COLO 205 colon; 28.1% in the assay on DU-145 prostate; -36.5% (active) in the assay with K-562 leukemia. The growth in the assay on MALME-3M melanoma was 81.9%; in the assay with MDA-MB-231 breast, 6.88% (active); with RXF 393 renal, 40%; in the assay on SF-268 CNS, 45.6%; in the assay with SF-295 CNS, 71.7%; with SF-539 CNS it was 45.3%. In addition, the growth in the assay on UACC-257 melanoma was 91.9%; in the assay on M14 melanoma, -77.9% (active).
Consider `C=C1C(=O)O[C@H]2[C@H]1CC/C(COC(=O)CCSSCCC(=O)OC/C1=C/CC[C@@]3(C)O[C@H]3[C@H]3OC(=O)C(=C)[C@@H]3CC1)=C\CC[C@@]1(C)O[C@@H]21`, for which the growth with NCI-H23 lung is 26.4%; in the assay on NCI-H226 lung it was 78.1%; in the assay on NCI-H322M lung it was 94.6%; with HOP-62 NSCLC, 72.3%; in the assay with NCI-H460 lung, 64%; with HOP-92 NSCLC, -57.7% (active). Moreover, the growth with NCI-H522 lung is -79.8% (active); in the assay on A549/ATCC NSCLC, 60.8%; in the assay on 786-0 renal it was -70.9% (active); with COLO 205 colon, -72.5% (active); in the assay on DU-145 prostate it was 10.7%; in the assay on K-562 leukemia, -1.59% (active). The growth with MALME-3M melanoma was -27.1% (active); with MDA-MB-231 breast it was -83.7% (active); in the assay with RXF 393 renal, -93.6% (active); in the assay with SF-268 CNS, 24.8%; with SF-295 CNS, 72.9%; in the assay with SF-539 CNS it was -63.4% (active). The growth with UACC-257 melanoma is -7.74% (active); in the assay on M14 melanoma, -10.1% (active).
For `O=C1COCCN1c1ccc(NCc2cn(C(=O)c3ccc(Cl)cc3)c3ccccc23)cc1`, the growth is 54.5% in the assay on NCI-H23 lung; -61.1% (active) with NCI-H226 lung; 95.1% in the assay on NCI-H322M lung; 60.2% in the assay on HOP-62 NSCLC; 14.9% with NCI-H460 lung; 58.2% in the assay on HOP-92 NSCLC. Moreover, the growth was 65.6% in the assay with NCI-H522 lung; 46.9% in the assay on A549/ATCC NSCLC; 65.8% in the assay with 786-0 renal; 29.3% with COLO 205 colon; 84.2% in the assay on DU-145 prostate; 28.3% in the assay on K-562 leukemia. For the same compound, the growth was 78.1% with MALME-3M melanoma; 118% in the assay with MDA-MB-231 breast; 8.91% (active) in the assay with RXF 393 renal; 98% in the assay on SF-268 CNS; 47.2% with SF-295 CNS; 93.4% in the assay with SF-539 CNS. Also, the growth with UACC-257 melanoma is 33.6%; in the assay on M14 melanoma it was 74.1%.
On to `O=C(Nn1c(NCC(=O)N2c3ccccc3Sc3ccccc32)nnc1-c1ccc(O)cc1)c1ccccc1`, for which the growth in the assay with NCI-H23 lung was 94.4%; in the assay on NCI-H226 lung it was 104%; in the assay with NCI-H322M lung it was 104%; in the assay on HOP-62 NSCLC it was 99.5%; with NCI-H460 lung, 105%; in the assay on HOP-92 NSCLC, 91.2%. Also, the growth with NCI-H522 lung was 93.1%; with A549/ATCC NSCLC, 106%; in the assay with 786-0 renal it was 92.4%; in the assay on COLO 205 colon, 112%; with DU-145 prostate, 113%; with K-562 leukemia, 118%. The growth was 95.5% in the assay with MALME-3M melanoma; 95.3% in the assay on MDA-MB-231 breast; 122% in the assay with RXF 393 renal; 105% in the assay with SF-268 CNS; 105% with SF-295 CNS; 105% with SF-539 CNS. Further, the results for the growth in the assay with UACC-257 melanoma and in the assay with M14 melanoma were 104% and 92.8%, respectively.
